The sample as a whole holds a higher share of hits than the screen did.
CHX counter: affects cycloheximide protein synthesis inhibition readout, counter-screen | max response, % | AID 2314 | cell reporter, cycloheximide protein synthesis inhibition counterscreen | 300,000 compounds, 12% hits; in the data active means max response mostly above about 13%, no sharp cut-off; inactive means mostly below about 14%; further: read at 38.3 µM for the half of the compounds with a filed dose; 0% is about no effect
AmpC no deterg: AmpC beta-lactamase inhibition without detergent; AmpC nitrocefin hydrolysis, absorbance 480 nm, 0.0001% Triton; AID 485341; Potency, µM (series often up to 57.1 µM), for the others: at the top dose activity change, negative = inhibition, usual class: inhibitors; 330,000 compounds, 0.52% hits;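 further: potency means the concentration at half of the fitted maximal effect; plate controls were no compound for no effect and no enzyme for full effect; nearly all actives have a fitted effect of over 20% in size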
Target sequence (P00811 whole entry, looked up): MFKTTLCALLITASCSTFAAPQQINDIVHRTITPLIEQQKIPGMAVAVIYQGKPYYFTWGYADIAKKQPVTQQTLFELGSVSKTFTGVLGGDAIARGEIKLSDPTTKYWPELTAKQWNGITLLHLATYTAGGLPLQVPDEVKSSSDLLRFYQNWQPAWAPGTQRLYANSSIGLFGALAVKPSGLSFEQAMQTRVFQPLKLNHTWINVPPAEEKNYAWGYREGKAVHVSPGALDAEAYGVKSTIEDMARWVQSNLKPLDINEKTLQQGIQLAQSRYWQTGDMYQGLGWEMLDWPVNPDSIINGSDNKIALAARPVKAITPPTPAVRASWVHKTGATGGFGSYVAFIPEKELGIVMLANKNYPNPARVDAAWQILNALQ
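20 mM phosphate pH 7.0 + 0.01% (detergent screen) or 0.0001% Triton X-100; 5.3 nM AmpC reagent; cpd preinc 15 min RT; nitrocefin (800 uM stock) to start; A480 q20 s × 4 min; Activity was normalised to no-enzyme and no-compound control wells.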
NS1 inh: influenza NS1 inhibition. AID 2326. Potency, µM (highest dose often 46.1 µM), inactives show at the top dose activity, positive = more growth. 270,000 compounds, 0.4% hits; calls by dose curve; further: potency means the concentration at half of the fitted maximal effect; actives are rising curves; nearly all actives have a fitted effect of over 50% in size
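S. cerevisiae expressing influenza A NS1, grown in glucose, washed, then diluted 1:100 into pH 6.0 -URA galactose medium with 23 nl compound. Growth recovery read as OD600; NS1-free strain serves as control.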
Shiga inhibitor: Shiga toxin inhibition. Vero cells, Shiga toxin protein synthesis inhibition reporter. inhibition, % at 38.7 µM. 290,000 compounds, 9.2% hits; in the data active means inhibition mostly above about 28%, no sharp cut-off; inactive means mostly below about 43%; further: 0% is about no effect
AmpC inh detg: AmpC beta-lactamase inhibition with detergent present | P00811 | AmpC hydrolysis of nitrocefin, absorbance 480 nm, 0.01% Triton | Potency, µM (series often up to 114 µM), for inactives: at the highest dose activity change, negative = inhibition, actives largely listed as inhibitors | 370,000 compounds, 0.041% hits | AID 485294;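 further: potency means the concentration at half of the fitted maximal effect; 0% = no-compound wells and -100% = no-enzyme wells; nearly all actives have a fitted effect of over 25% in size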
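20 mM phosphate pH 7.0 + 0.01% (detergent screen) or 0.0001% Triton X-100; 5.3 nM AmpC reagent; cpd preinc 15 min RT; nitrocefin (800 uM stock) to start; A480 q20 s × 4 min; Activity was normalised to no-enzyme and no-compound control wells.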
Numbers without * were called inactive; ? = inconclusive; . = not tested or not shown; [ ] = remark or other dose. Unless noted, the call rests on the fitted dose curve; in most records, active means well fitted curve in the direction sought with a large enough effect; inconclusive means small, poorly fitted or top-dose-only effect, or another doubt; inactive means no such curve, though single readings can be large; an effect the other way counts as inactive or inconclusive.

SMILES | CHX counter | AmpC no deterg | NS1 inh | Shiga inhibitor | AmpC inh detg
CCOc1ccc(-c2c(=O)n(OCc3nc4ccccc4[nH]3)c3ccccc3[n+]2[O-])cc1 | 19.3 | 14.4% | 4.5% | 31.6* | -0.5%
O=C(c1ccccc1)n1nc(-c2ccc(Cl)cc2)nc1NCc1ccco1 | . | . | . | . | 27.2%
O=[N+]([O-])c1ccc(O)c(C=Nc2ccc3c(c2)OCCO3)c1 | 112.1* | -5.5% | -14.3% | 108.3* | -9.3%
CCOCCOC(=O)c1cccc(NC(=O)OCC)c1 | 13.7 | -3.2% | -4.7% | 25.8 | -11.9%
c1ccc(-c2nc3ccccn3c2NCc2ccc3c(c2)OCO3)cc1 | 2.1 | -29.8% | -168.4% | -10.2 | -1.5%
CN(C)/C=C(\C#N)C(=O)N/N=C/c1ccccc1 | 27.5* | -18.6% | . | 96.1 | 7.8%
S=c1[nH]cnc2scc(-c3ccc(Cl)cc3)c12 | -3.5 | 8.91µM* | 7.5% | -6.1 | -0.7%
CCc1c(C)sc(NC(=O)Cn2nc(C(F)(F)F)c3c2CCCC3)c1C#N | 0.8 | -40.7% | 3.1% | -12.5 | ?
COC(=O)c1c(NC(=O)c2nc3ncccn3n2)sc(C(=O)N(C)C)c1C | 7.1 | -24.9% | 1.4% | -9.9 | -2.3%
NNc1nc2ccc(F)cc2s1 | 78.1* | -43.2% | -6.5% | 136.5* | ?
O=C(Nc1cnn(Cc2ccc(Cl)cc2Cl)c1)c1cc(-c2cccs2)on1 | -1.1 | -42.1% | -66.7% | -7.7 | -1.5%
Cc1ccc(C)c(N2C(=O)N(Cc3cc(=O)n4ccccc4n3)c3ccccc3S2(=O)=O)c1 | . | . | . | . | -5.6%
O=c1cc(-c2cccs2)oc2ccc(Cl)cc12 | 37.4* | -19.7% | -22.0% | 58.5* | -5.4%
CCCCOC(=O)c1ccc(NC(=O)c2ccccc2OC)cc1 | 7.3 | 1.5% | -13.4% | 29.0* | -8.7%
Cc1onc(-c2ccccc2)c1CNC(=O)Nc1cccc(Cl)c1 | -1.0 | -48.4% | -9.0% | -5.2 | -8.0%
CC(NC(=O)Nc1ccc2c(c1)OCO2)C1CCCO1 (configuration not stated) | 44.0* | -7.0% | -5.4% | 72.2* | -3.2%
CN(C)S(=O)(=O)Oc1ccc(C(=O)Nc2cccc(Cl)c2)cc1 | 55.5* | -20.2% | -10.3% | 89.1* | -7.6%
Cc1cccc(NC(=O)/C(C#N)=C/c2ccccc2O)n1 | 39.6* | -9.1% | -5.9% | 77.8* | -5.5%
CC(=O)N1CCN(C(=S)NCCc2ccccc2)CC1 | 2.3 | -1.3% | 6.9% | -16.8 | ?
COc1cc2oc(-c3ccc(O)cc3)cc(=O)c2c(O)c1OC | 10.1* | -38.3% | -5.3% | 24.7 | -2.3%
O=[N+]([O-])c1ccc(N/N=C/c2ccccc2)c(F)c1 | 74.4* | -24.6% | -5.7% | 63.3* | ?
CC1CN(S(=O)(=O)c2ccc(C(=O)N(C)C3CCCCC3)cc2)CC(C)O1 (configuration not stated) | . | 134.6% | . | . | .
Cc1ccc2c(c1)COc1c3ccc(C(=O)N[C@@H](CO)C(C)C)cc3nn1-2 | 55.2* | 39.8% | -8.7% | 74.5* | -3.3%
COc1cccc(C(=O)C2CCCN(C(=O)CCC3=NNC(=O)CC3)C2)c1 (configuration not stated) | 15.7* | 2.2% | 0.2% | 45.7* | -4.3%
CC1=CC2=NC(=O)CC(C)(C(=O)N(CC(=O)NC(C)(C)C)Cc3cccs3)N2C=C1 (configuration not stated) | -2.0 | -11.7% | 6.6% | -7.0 | ?
SMILES | CHX counter | AmpC no deterg | NS1 inh | Shiga inhibitor | AmpC inh detg
COc1ccc(CNC(=O)c2nc(SCc3ccccc3F)ncc2Cl)cc1 | . | . | . | . | 29.6%
CC1(C)CC(=O)c2cc(OCC(=O)O)ccc2O1 | 0.6 | -7.1% | 6.6% | 1.0 | 5.1%
CCCCOC(=O)Nc1ccc(S(=O)(=O)Nn2cnnc2)cc1 | -2.2 | -13.4% | 3.7% | 18.7 | 0.4%
CCOc1cc(CNCc2ccncc2)cc(Cl)c1OC | -0.6 | -36.2% | 2.5% | -7.0 | -3.2%
O=C(/C=C/c1ccc(OC(F)F)cc1)Nc1cccc(S(=O)(=O)N2CCOCC2)c1 | 24.5* | -23.3% | -3.8% | 41.3* | -4.2%
O=C(NCc1ccco1)c1ccc2ccccc2c1 | 35.5* | -15.1% | -15.7% | 79.4* | -8.3%
CN(c1ccc(Br)cc1)S(=O)(=O)c1ccc2[nH]cc(C(=O)NCCN3CCOCC3)c(=O)c2c1 | -0.5 | 180.5% | 7.7% | -6.6 | 0.8%
O=C(Nc1nccs1)c1cccnc1 | 1.8 | -16.5% | 1.0% | -11.4 | 4.3%
Cc1ccc(CNC(=O)CCc2ccc(S(=O)(=O)NC3CCCCC3)cc2)cc1 | -4.9 | -21.7% | -27.9% | 20.3 | 7.1%
O=C(CSc1nnc(-c2ccc(O)cc2)o1)NNC(=O)c1ccncc1 | -3.4 | 2.5% | 1.4% | 2.0 | 1.3%
Cc1ccc(NC(=O)/C(C#N)=C/c2cc(C)n(-c3ccc(N4CCOCC4)c([N+](=O)[O-])c3)c2C)c(C)c1 | -1.5 | -9.1% | 7.6% | -10.5 | -7.1%
COc1cc(OC)c(NC(=O)CCc2c(C)nc3c4c(C)cc(C)nc4nn3c2C)cc1Cl | . | . | . | . | 24.5%
O=C(Nc1ccncc1)c1cc(S(=O)(=O)N2CCOCC2)ccc1Cl | . | -13.3% | . | . | -16.1%
Nc1c(C(=O)Nc2ccccc2Br)sc2nc(-c3cccs3)ccc12 | . | . | . | . | 9.7%
O=C(CNCCC1=CCCCC1)Nc1ccc(N2CCCCCC2)cc1 | 15.9* | 56.6% | -11.4% | 21.0 | -11.9%
CCOC(=O)N1CCC(NC(=O)c2cc3sccc3n2CC)CC1 | -2.1 | 35.0% | -1.3% | 8.3 | -5.7%
COc1ccccc1/C=C/C=N/NC(=O)c1cc(-c2ccco2)[nH]n1 | -2.8 | ? | 3.1% | 2.0 | -3.1%
O=C(Nc1nc(COc2ccccc2)cs1)c1ccccc1F | 23.6 | -32.5% | 1.6% | 14.5* | ?
Cc1cc(C)cc(NC(=O)c2sc3nc(C)cc(C)c3c2N)c1 | 25.1* | 91.3% | -7.8% | 117.6* | -7.6%
Cn1c(-c2ccc(Br)o2)nc2ccccc21 | 28.8* | -1.8% | -80.3% | 56.3 | ?
Cc1cc(O)c(C2=Nc3ccccc3SC(c3ccc(Cl)cc3)C2)c(=O)o1 (configuration not stated) | 47.9* | -32.5% | 3.6% | 33.9* | ?
Cc1ccc(-n2nnc(-c3cc4ccccc4n3C)n2)cc1 | 27.1* | -15.7% | ? | 33.0* | -5.8%
COc1ccc(CCNC(=O)c2ccc(Cl)cc2)cc1 | 10.3 | -19.2% | -52.7% | -7.8 | -5.8%
Cc1cccc(/C=N/NC(=O)NC2CCCCC2)c1 | 39.4* | 6.2% | -18.6% | 68.8* | 9.1%
COc1ccc(Nc2c3c(nc4ccc(NC(=O)/C=C/c5cccc(OC)c5OC)cc24)CCCC3)cc1OC | . | . | . | . | 9.4%
O=C(O)c1ccc(S(=O)(=O)N[C@H](Cc2c[nH]c3ccccc23)C(=O)O)cc1 | -2.1 | -3.7% | . | -6.8 | 1.0%
Cc1cc(C)cc(Oc2ccccc2CO)c1 | -2.3 | -4.7% | -4.4% | 7.1 | 2.2%
C=CCNC(=S)N/N=C/c1ccc(-c2ccc(Br)cc2)o1 | 13.8 | -44.2% | 13.4% | -7.9 | -19.4%
CC(C)(C)c1ccc(OC(=O)Cn2c(C(F)(F)F)nc3ccccc32)cc1 | 0.3 | -7.9% | ? | -12.8 | -1.9%

High-throughput results from PubChem BioAssay.
